For one compound, residual activity results are on record in ChEMBL document CHEMBL2218924, “A broad activity screen in support of a chemogenomic map for kinase signalling research and drug discovery” (Biochem J, 2013).

Experiment [1] has as its target T1, Serine/threonine-protein kinase TBK1 (Homo sapiens) (UniProt Q9UHD2).
T1 sequence (whole entry): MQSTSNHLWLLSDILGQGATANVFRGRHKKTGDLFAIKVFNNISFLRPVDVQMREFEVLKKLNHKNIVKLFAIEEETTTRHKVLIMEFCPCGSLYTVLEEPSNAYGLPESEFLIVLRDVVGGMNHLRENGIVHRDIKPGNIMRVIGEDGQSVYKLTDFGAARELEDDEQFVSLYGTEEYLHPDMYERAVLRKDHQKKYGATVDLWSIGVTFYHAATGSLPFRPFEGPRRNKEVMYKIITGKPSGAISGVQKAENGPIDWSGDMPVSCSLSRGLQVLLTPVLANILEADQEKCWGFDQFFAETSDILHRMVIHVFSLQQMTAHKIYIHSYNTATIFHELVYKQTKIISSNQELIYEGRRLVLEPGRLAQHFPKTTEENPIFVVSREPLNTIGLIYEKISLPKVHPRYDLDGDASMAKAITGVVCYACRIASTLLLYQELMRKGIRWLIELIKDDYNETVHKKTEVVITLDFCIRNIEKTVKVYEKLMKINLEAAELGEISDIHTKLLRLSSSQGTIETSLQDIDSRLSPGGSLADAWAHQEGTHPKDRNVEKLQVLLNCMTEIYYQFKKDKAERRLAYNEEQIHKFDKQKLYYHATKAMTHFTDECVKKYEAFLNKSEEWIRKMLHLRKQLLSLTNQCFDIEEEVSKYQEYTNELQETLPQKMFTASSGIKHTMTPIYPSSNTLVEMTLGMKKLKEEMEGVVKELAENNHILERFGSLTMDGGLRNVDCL
The settings on record: at 10 µM.

For experiment [2], the target named is T2, TGF-beta receptor type-1 (Homo sapiens) (UniProt P36897).
T2 sequence (whole entry): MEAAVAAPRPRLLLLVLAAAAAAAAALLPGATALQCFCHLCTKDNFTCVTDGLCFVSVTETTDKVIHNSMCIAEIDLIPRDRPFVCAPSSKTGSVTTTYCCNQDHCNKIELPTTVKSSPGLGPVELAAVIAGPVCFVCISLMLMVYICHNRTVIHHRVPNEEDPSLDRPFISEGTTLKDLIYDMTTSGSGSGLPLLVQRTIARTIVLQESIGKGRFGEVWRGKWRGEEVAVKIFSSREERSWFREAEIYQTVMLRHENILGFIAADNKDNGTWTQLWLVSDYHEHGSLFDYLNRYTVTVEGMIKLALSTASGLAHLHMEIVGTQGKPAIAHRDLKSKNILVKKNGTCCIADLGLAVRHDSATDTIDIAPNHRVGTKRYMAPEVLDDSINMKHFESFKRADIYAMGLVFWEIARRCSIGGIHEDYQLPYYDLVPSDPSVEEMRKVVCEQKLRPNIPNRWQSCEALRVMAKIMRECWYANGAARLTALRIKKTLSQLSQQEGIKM
The settings on record: at 1 µM.

The target of experiment [3] is T2, TGF-beta receptor type-1 (Homo sapiens). The settings on record: at 10 µM.
The target of experiment [4] is Insulin-like growth factor 1 receptor (Homo sapiens) (UniProt P08069). The following applies: at 1 µM.
Sequence of Insulin-like growth factor 1 receptor (Homo sapiens) (P08069 31-736 limits assumed): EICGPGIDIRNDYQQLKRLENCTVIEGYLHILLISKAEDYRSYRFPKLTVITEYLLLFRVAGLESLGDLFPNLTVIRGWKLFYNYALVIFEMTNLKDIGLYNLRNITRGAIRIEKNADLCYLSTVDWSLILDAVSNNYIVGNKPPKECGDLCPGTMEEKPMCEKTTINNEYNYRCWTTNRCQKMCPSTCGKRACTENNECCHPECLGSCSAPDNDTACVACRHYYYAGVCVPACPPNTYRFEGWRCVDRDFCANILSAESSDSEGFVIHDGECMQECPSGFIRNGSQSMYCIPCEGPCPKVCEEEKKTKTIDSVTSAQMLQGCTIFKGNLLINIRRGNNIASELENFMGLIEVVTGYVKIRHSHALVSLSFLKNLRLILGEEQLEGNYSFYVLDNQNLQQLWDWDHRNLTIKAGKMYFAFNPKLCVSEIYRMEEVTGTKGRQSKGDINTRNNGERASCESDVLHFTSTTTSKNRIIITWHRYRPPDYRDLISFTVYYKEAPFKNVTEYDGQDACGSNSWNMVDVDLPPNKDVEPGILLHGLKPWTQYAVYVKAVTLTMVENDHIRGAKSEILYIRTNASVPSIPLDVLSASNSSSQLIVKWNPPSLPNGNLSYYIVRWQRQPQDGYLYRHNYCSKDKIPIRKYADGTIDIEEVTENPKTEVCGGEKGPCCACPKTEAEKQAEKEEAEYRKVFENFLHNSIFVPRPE
Sequence of Insulin-like growth factor 1 receptor (Homo sapiens) (P08069 741-1367 limits assumed): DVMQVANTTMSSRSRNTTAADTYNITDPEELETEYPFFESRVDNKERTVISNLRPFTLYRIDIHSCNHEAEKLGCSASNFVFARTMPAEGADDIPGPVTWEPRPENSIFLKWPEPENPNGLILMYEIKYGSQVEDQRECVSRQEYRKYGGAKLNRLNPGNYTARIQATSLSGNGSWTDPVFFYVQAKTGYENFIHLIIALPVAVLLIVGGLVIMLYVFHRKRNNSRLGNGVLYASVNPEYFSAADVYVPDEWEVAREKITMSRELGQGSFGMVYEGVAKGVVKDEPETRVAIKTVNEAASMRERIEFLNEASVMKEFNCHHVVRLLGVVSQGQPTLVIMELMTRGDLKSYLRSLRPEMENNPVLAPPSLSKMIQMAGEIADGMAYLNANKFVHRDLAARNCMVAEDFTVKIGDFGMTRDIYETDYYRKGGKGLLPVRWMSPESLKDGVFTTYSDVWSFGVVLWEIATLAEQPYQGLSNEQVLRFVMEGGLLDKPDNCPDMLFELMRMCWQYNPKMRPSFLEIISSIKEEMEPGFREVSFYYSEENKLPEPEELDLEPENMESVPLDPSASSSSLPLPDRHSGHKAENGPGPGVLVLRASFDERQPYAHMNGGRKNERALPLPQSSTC
Experiment [5] has the same target. The settings on record: at 10 µM.
The target of experiment [6] is T3, Inhibitor of nuclear factor kappa-B kinase subunit alpha (Homo sapiens) (UniProt O15111).
T3 sequence (whole entry): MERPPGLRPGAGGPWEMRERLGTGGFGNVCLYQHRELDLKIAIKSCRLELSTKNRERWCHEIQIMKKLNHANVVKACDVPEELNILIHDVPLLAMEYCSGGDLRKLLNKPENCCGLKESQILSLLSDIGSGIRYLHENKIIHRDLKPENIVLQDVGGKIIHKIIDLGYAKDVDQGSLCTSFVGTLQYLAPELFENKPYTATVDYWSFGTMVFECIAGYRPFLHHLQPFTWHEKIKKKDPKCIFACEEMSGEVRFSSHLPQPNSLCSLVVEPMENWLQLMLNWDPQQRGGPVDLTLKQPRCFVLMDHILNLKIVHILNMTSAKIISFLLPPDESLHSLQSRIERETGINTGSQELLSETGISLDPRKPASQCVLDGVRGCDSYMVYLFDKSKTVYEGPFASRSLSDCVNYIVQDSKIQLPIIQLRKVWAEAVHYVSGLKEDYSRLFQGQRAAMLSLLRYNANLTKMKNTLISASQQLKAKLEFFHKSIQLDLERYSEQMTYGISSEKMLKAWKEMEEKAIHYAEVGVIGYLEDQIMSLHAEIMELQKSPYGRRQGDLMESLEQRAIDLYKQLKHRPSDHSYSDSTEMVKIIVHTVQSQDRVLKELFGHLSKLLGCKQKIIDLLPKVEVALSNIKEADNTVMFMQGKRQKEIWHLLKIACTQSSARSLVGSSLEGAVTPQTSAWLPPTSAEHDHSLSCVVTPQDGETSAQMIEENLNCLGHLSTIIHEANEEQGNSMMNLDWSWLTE
The following applies: at 1 µM.

The target of experiment [7] is T3, Inhibitor of nuclear factor kappa-B kinase subunit alpha (Homo sapiens). The following applies: at 10 µM.
Experiment [8] has as its target T4, Inhibitor of nuclear factor kappa-B kinase subunit beta (Homo sapiens) (UniProt O14920).
T4 sequence (whole entry): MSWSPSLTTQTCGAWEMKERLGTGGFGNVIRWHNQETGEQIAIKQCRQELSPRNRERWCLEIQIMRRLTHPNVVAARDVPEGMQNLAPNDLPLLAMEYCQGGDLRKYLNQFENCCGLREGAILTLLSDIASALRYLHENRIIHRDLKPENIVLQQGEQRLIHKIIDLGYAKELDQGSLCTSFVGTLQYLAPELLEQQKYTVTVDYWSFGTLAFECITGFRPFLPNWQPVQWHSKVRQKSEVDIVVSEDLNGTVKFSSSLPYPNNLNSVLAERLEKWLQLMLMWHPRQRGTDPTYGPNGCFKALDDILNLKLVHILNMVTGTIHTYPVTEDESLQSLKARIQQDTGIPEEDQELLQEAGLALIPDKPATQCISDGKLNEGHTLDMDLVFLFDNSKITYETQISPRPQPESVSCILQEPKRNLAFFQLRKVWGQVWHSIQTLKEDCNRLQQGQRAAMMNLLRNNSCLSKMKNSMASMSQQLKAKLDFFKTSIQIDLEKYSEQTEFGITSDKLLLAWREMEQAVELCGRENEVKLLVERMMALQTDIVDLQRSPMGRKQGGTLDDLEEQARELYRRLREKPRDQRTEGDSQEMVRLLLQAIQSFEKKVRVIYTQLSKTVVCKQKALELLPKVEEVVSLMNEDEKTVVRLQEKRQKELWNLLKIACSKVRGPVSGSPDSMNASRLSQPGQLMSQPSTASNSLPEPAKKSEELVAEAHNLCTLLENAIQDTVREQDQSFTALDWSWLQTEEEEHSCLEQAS
The following applies: at 1 µM.

Experiment [9] addresses T4, Inhibitor of nuclear factor kappa-B kinase subunit beta (Homo sapiens). The settings on record: at 10 µM.
For experiment [10], the target named is Insulin receptor (Homo sapiens) (UniProt P06213). The settings on record: at 1 µM.
Sequence of Insulin receptor (Homo sapiens) (P06213 28-758 limits assumed): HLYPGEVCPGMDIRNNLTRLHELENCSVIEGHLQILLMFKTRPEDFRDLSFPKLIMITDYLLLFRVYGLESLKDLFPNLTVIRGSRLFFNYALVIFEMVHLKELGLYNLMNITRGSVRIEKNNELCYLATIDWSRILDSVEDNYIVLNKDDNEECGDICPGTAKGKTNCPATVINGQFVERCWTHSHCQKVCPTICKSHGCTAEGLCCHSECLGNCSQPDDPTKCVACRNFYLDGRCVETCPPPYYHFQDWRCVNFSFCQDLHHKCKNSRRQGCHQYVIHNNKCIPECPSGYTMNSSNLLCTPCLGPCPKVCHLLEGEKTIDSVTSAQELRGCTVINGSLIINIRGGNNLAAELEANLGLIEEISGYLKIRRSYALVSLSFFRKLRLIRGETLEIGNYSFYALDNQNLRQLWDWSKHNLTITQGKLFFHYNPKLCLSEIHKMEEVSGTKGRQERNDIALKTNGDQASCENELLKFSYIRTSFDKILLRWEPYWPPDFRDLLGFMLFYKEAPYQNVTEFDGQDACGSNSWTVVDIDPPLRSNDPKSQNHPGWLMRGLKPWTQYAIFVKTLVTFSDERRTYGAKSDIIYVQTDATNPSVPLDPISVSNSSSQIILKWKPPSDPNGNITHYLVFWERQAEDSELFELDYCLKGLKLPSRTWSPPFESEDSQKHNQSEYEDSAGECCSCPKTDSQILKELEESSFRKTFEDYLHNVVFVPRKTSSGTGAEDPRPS
Sequence of Insulin receptor (Homo sapiens) (P06213 763-1382 limits assumed): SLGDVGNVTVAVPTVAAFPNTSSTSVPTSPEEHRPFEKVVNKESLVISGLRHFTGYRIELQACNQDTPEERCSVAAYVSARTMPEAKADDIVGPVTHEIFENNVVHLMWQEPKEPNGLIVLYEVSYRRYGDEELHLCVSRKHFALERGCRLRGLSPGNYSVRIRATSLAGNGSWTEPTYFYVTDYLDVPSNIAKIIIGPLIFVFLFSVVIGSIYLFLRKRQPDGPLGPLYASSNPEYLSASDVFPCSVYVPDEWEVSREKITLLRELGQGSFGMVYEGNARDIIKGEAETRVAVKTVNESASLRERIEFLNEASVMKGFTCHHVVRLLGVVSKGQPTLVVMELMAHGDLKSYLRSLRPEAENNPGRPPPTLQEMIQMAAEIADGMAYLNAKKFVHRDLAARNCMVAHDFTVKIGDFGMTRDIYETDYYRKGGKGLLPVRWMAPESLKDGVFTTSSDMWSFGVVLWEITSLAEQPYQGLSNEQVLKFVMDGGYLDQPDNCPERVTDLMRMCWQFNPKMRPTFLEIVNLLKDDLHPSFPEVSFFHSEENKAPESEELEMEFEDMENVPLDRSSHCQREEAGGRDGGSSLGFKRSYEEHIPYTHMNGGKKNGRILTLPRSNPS

In the case of `COc1ccc(OC)c2c(=S)c3ccccc3[nH]c12`, the residual activity was determined as 67% in experiment [1]; 101% in experiment [2]; 81% in experiment [3]; 98% in experiment [4]; 101% in [5]; 99% in experiment [6]. Moreover, the residual activity in [7] is 102%; in experiment [8] it was 95%; in [9], 95%; in experiment [10], 99%.
